{"source": "PubChem BioAssay (NCI)", "note": "This is part of a sample that, as a whole, favours compounds with a hit. Of some 83,000 tested, about 20% had one in any assay.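 Values shown are percent growth following 48 h exposure of cells in 96-well plates to a single concentration of compound; below 10 was considered active.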 Calls of active or inactive are those of the source."}
{"tested_on": "UO-31 renal", "test": "NCI-60 one-dose screen, 48 h (100 = growth as untreated, 0 = no growth, -100 = all killed)", "details": "10 µM unless noted"}
{"smiles": "O=S(=O)(NCCCNc1nccc(-n2ccc3cccnc32)n1)c1cccc(C(F)(F)F)c1", "growth": "104% (inactive)"}
{"smiles": "CC(C)(C)n1cc(-c2ccnc(NCCNS(=O)(=O)c3ccc(F)cc3)c2)c(-c2cccc(O)c2)n1", "growth": "53.9% (inactive)"}
{"smiles": "Cc1ccc(-c2cc3nc(C(Cl)Cl)nc(-c4ccccc4C)n3n2)cc1", "growth": "75.3% (inactive)"}
{"smiles": "O=C(NNC(=O)N1c2ccccc2C=Cc2ccccc21)c1ccc2ccccc2c1", "growth": "88% (inactive)"}
{"smiles": "CN(C[C@H]1Cc2c(cccc2N2CCN(Cc3ccccn3)CC2)CN1)[C@H]1CCCc2cccnc21", "growth": "20.1% (inactive)"}
{"smiles": "CCCCCCCCC(C)OC(=O)c1nn(C(C)=O)c2ccccc12", "note": "(stereo not drawn)", "growth": "83.1% (inactive)"}
{"smiles": "OC(c1cc2cc(Br)ccc2c2cc(Br)ccc12)C1CCCCN1", "note": "(stereo not drawn)", "growth": "-80.6% (active)"}
{"smiles": "O=C(NS(=O)(=O)c1ccc2ccccc2c1)n1cc(-c2ccncc2)c(-c2ccc(Cl)c(O)c2)n1", "growth": "56.4% (inactive)"}
{"smiles": "Cc1cc(N)n(S(=O)(=O)c2oc(-c3ccccc3)nc2C#N)n1", "growth": "80.6% (inactive)"}
{"smiles": "O=[N+]([O-])c1ccc(C(c2ccccc2)c2ccccc2)cc1", "growth": "80.4% (inactive)"}
{"smiles": "CN(C)c1oc(C2OC2c2ccccc2)nc1C#N", "note": "(stereo not drawn)", "growth": "77.8% (inactive)"}
{"smiles": "Cc1ccc(S(=O)(=O)NC(=O)n2cc(-c3ccncc3)c(-c3ccc(Cl)c(O)c3)n2)cc1", "growth": "107% (inactive)"}
{"smiles": "CN(CCCCN(C[C@H]1Cc2ncccc2CN1)[C@H]1CCCc2cccnc21)C1CCC(F)(F)CC1", "growth": "67.6% (inactive)"}
{"smiles": "Cc1cc(C2(c3cc(C)c(O)cc3C)OS(=O)(=O)c3ccccc32)c(C)cc1O", "growth": "69.4% (inactive)"}
{"smiles": "CC1CN(c2oc(-c3ccccc3)nc2C#N)CC(C)O1", "note": "(stereo not drawn)", "growth": "95.2% (inactive)"}
{"smiles": "NC(=O)CCCN1C/C(=C\\c2ccccc2)C(=O)c2ccccc21", "growth": "78.1% (inactive)"}
{"smiles": "Cc1ccc(S(=O)(=O)NCCCNc2cc(-c3cn(C(C)(C)C)nc3-c3cccc(O)c3)ccn2)cc1", "growth": "73.2% (inactive)"}
{"smiles": "Cc1nc2ncccc2nc1Nc1ccc(S(=O)(=O)Nc2ccccn2)cc1", "growth": "61.5% (inactive)"}
{"smiles": "COc1ccc(NC(=O)c2c(Nc3ccc(OC)cc3OC)n[nH]c2N)c(OC)c1", "growth": "69.7% (inactive)"}
{"smiles": "CCOC(=O)c1cn2c3c(cc(C)cc3c1=O)C(=O)/C(=C/c1ccccc1)C2", "growth": "57.6% (inactive)"}
{"smiles": "N=c1ccc2nc3ccc(N)cc3sc-2c1", "growth": "69.1% (inactive)"}
{"smiles": "CC12CCC3C4(C)COC(c5ccccc5Cl)OC4CCC3(C)C1CC(C1=CCOC1=O)O2", "note": "(stereo not drawn)", "growth": "53.9% (inactive)"}
{"smiles": "C=C1CCC2C(C)(CO)C(O)CCC2(C)C1CC(NCc1ccccc1)C1=CCOC1=O", "note": "(stereo not drawn)", "growth": "87.9% (inactive)"}
{"smiles": "c1cc(C2=N[C@@H]3c4ccccc4C[C@@H]3O2)nc(C2=N[C@@H]3c4ccccc4C[C@@H]3O2)c1", "growth": "94.6% (inactive)"}
{"smiles": "COC1=C(OC)C(=O)C(CCCCCCCCCC[P+](c2ccccc2)(c2ccccc2)c2ccccc2)=C(C)C1=O", "growth": "-18.2% (active)"}
{"smiles": "COc1ccc(-c2cc(-c3ccccc3)nc(SCCCC(=O)NO)n2)cc1OC", "growth": "-39.6% (active)"}
{"smiles": "N=C(N)c1ccc(-c2cc(Cl)cc(Cl)c2)cn1", "growth": "70.2% (inactive)"}
{"smiles": "Nc1cccc(-c2nc3sccn3c2-c2ccnc(NCCNS(=O)(=O)c3ccc(C(F)(F)F)cc3)n2)c1", "growth": "15.8% (inactive)"}
{"smiles": "C=C1CCC2C(C)(CO)C(O)CCC2(C)C1C/C=C1/C(=O)OCC1O/C=C/c1ccccc1", "note": "(stereo not drawn)", "growth": "69.1% (inactive)"}
{"smiles": "CCN(CC)CCC(CNc1ccnc2cc(Cl)ccc12)c1ccccc1", "note": "(stereo not drawn)", "growth": "15.2% (inactive)"}
{"smiles": "COc1ccc(-c2ccc(-c3ccc(C(=N)N)cn3)s2)cc1OC", "growth": "85.7% (inactive)"}
{"smiles": "Cn1cnc2c(N3CCN(C(=O)OCc4ccc5c(Cl)cc(Cl)c(O)c5n4)CC3)nc(Cl)nc21", "growth": "48.2% (inactive)"}
{"smiles": "C=C1CCC2C(C)(CO)C(O)CCC2(C)C1C/C=C1/C(=O)OCC1Oc1ccccc1C", "note": "(stereo not drawn)", "growth": "93% (inactive)"}
{"smiles": "COc1ccc(S(=O)(=O)NCCCNc2nccc(-n3ccc4cccnc43)n2)cc1", "growth": "97.5% (inactive)"}
{"smiles": "CCN(CC)CCC(CNc1ccnc2cc(Cl)ccc12)c1ccc(Cl)cc1", "note": "(stereo not drawn)", "growth": "-84.7% (active)"}
{"smiles": "N=C(N)c1ccc(-c2ccc(-c3ccc(-c4cccs4)s3)s2)cc1", "growth": "93% (inactive)"}
{"smiles": "COc1ccc(Nc2nn3c(C)cc(C)nc3c2C(=O)Nc2ccc(C)cc2)c(OC)c1", "growth": "82% (inactive)"}
{"smiles": "CCCCCCN1CSC(=S)N(CCCCCC)C1", "growth": "79.3% (inactive)"}
{"smiles": "O=C(NS(=O)(=O)c1ccccc1)n1cc(-c2ccncc2)c(-c2ccc(Cl)c(O)c2)n1", "growth": "112% (inactive)"}
{"tested_on": "TK-10 renal", "test": "NCI-60 one-dose screen, 48 h (100 = growth as untreated, 0 = no growth, -100 = all killed)", "details": "10 µM unless noted"}
{"smiles": "O=S(=O)(NCCCNc1nccc(-n2ccc3cccnc32)n1)c1cccc(C(F)(F)F)c1", "growth": "102% (inactive)"}
{"smiles": "CC(C)(C)n1cc(-c2ccnc(NCCNS(=O)(=O)c3ccc(F)cc3)c2)c(-c2cccc(O)c2)n1", "growth": "102% (inactive)"}
{"smiles": "Cc1ccc(-c2cc3nc(C(Cl)Cl)nc(-c4ccccc4C)n3n2)cc1", "growth": "54.8% (inactive)"}
{"smiles": "O=C(NNC(=O)N1c2ccccc2C=Cc2ccccc21)c1ccc2ccccc2c1", "growth": "102% (inactive)"}
{"smiles": "CN(C[C@H]1Cc2c(cccc2N2CCN(Cc3ccccn3)CC2)CN1)[C@H]1CCCc2cccnc21", "growth": "58.7% (inactive)"}
{"smiles": "CCCCCCCCC(C)OC(=O)c1nn(C(C)=O)c2ccccc12", "note": "(stereo not drawn)", "growth": "93.2% (inactive)"}
{"smiles": "OC(c1cc2cc(Br)ccc2c2cc(Br)ccc12)C1CCCCN1", "note": "(stereo not drawn)", "growth": "-90.5% (active)"}
{"smiles": "O=C(NS(=O)(=O)c1ccc2ccccc2c1)n1cc(-c2ccncc2)c(-c2ccc(Cl)c(O)c2)n1", "growth": "116% (inactive)"}
{"smiles": "Cc1cc(N)n(S(=O)(=O)c2oc(-c3ccccc3)nc2C#N)n1", "growth": "99.1% (inactive)"}
{"smiles": "O=[N+]([O-])c1ccc(C(c2ccccc2)c2ccccc2)cc1", "growth": "96.4% (inactive)"}
{"smiles": "CN(C)c1oc(C2OC2c2ccccc2)nc1C#N", "note": "(stereo not drawn)", "growth": "129% (inactive)"}
{"smiles": "Cc1ccc(S(=O)(=O)NC(=O)n2cc(-c3ccncc3)c(-c3ccc(Cl)c(O)c3)n2)cc1", "growth": "95.5% (inactive)"}
{"smiles": "CN(CCCCN(C[C@H]1Cc2ncccc2CN1)[C@H]1CCCc2cccnc21)C1CCC(F)(F)CC1", "growth": "82.4% (inactive)"}
{"smiles": "Cc1cc(C2(c3cc(C)c(O)cc3C)OS(=O)(=O)c3ccccc32)c(C)cc1O", "growth": "88.5% (inactive)"}
{"smiles": "CC1CN(c2oc(-c3ccccc3)nc2C#N)CC(C)O1", "note": "(stereo not drawn)", "growth": "116% (inactive)"}
{"smiles": "NC(=O)CCCN1C/C(=C\\c2ccccc2)C(=O)c2ccccc21", "growth": "95% (inactive)"}
{"smiles": "Cc1ccc(S(=O)(=O)NCCCNc2cc(-c3cn(C(C)(C)C)nc3-c3cccc(O)c3)ccn2)cc1", "growth": "107% (inactive)"}
{"smiles": "Cc1nc2ncccc2nc1Nc1ccc(S(=O)(=O)Nc2ccccn2)cc1", "growth": "106% (inactive)"}
{"smiles": "COc1ccc(NC(=O)c2c(Nc3ccc(OC)cc3OC)n[nH]c2N)c(OC)c1", "growth": "117% (inactive)"}
{"smiles": "CCOC(=O)c1cn2c3c(cc(C)cc3c1=O)C(=O)/C(=C/c1ccccc1)C2", "growth": "75% (inactive)"}
{"smiles": "N=c1ccc2nc3ccc(N)cc3sc-2c1", "growth": "11.9% (inactive)"}
{"smiles": "CC12CCC3C4(C)COC(c5ccccc5Cl)OC4CCC3(C)C1CC(C1=CCOC1=O)O2", "note": "(stereo not drawn)", "growth": "94.9% (inactive)"}
{"smiles": "C=C1CCC2C(C)(CO)C(O)CCC2(C)C1CC(NCc1ccccc1)C1=CCOC1=O", "note": "(stereo not drawn)", "growth": "103% (inactive)"}
{"smiles": "c1cc(C2=N[C@@H]3c4ccccc4C[C@@H]3O2)nc(C2=N[C@@H]3c4ccccc4C[C@@H]3O2)c1", "growth": "101% (inactive)"}
{"smiles": "COC1=C(OC)C(=O)C(CCCCCCCCCC[P+](c2ccccc2)(c2ccccc2)c2ccccc2)=C(C)C1=O", "growth": "-56.7% (active)"}
{"smiles": "COc1ccc(-c2cc(-c3ccccc3)nc(SCCCC(=O)NO)n2)cc1OC", "growth": "4.89% (active)"}
{"smiles": "N=C(N)c1ccc(-c2cc(Cl)cc(Cl)c2)cn1", "growth": "115% (inactive)"}
{"smiles": "Nc1cccc(-c2nc3sccn3c2-c2ccnc(NCCNS(=O)(=O)c3ccc(C(F)(F)F)cc3)n2)c1", "growth": "86.1% (inactive)"}
{"smiles": "C=C1CCC2C(C)(CO)C(O)CCC2(C)C1C/C=C1/C(=O)OCC1O/C=C/c1ccccc1", "note": "(stereo not drawn)", "growth": "119% (inactive)"}
{"smiles": "CCN(CC)CCC(CNc1ccnc2cc(Cl)ccc12)c1ccccc1", "note": "(stereo not drawn)", "growth": "55.9% (inactive)"}
{"smiles": "COc1ccc(-c2ccc(-c3ccc(C(=N)N)cn3)s2)cc1OC", "growth": "128% (inactive)"}
{"smiles": "Cn1cnc2c(N3CCN(C(=O)OCc4ccc5c(Cl)cc(Cl)c(O)c5n4)CC3)nc(Cl)nc21", "growth": "96% (inactive)"}
{"smiles": "C=C1CCC2C(C)(CO)C(O)CCC2(C)C1C/C=C1/C(=O)OCC1Oc1ccccc1C", "note": "(stereo not drawn)", "growth": "136% (inactive)"}
{"smiles": "COc1ccc(S(=O)(=O)NCCCNc2nccc(-n3ccc4cccnc43)n2)cc1", "growth": "105% (inactive)"}
{"smiles": "CCN(CC)CCC(CNc1ccnc2cc(Cl)ccc12)c1ccc(Cl)cc1", "note": "(stereo not drawn)", "growth": "-8.87% (active)"}
{"smiles": "N=C(N)c1ccc(-c2ccc(-c3ccc(-c4cccs4)s3)s2)cc1", "growth": "95.3% (inactive)"}
{"smiles": "COc1ccc(Nc2nn3c(C)cc(C)nc3c2C(=O)Nc2ccc(C)cc2)c(OC)c1", "growth": "107% (inactive)"}
{"smiles": "CCCCCCN1CSC(=S)N(CCCCCC)C1", "growth": "111% (inactive)"}
{"smiles": "O=C(NS(=O)(=O)c1ccccc1)n1cc(-c2ccncc2)c(-c2ccc(Cl)c(O)c2)n1", "growth": "101% (inactive)"}
